Reference: PubChem BioAssay (EPA / NIEHS)
Calls of active or inactive are those of the source. Rule for the calls: active = hit-call score of the fitted dose curve at least 0.9, where 1 is the maximum; inactive = score below 0.9.

target: Signal transducer and activator of transcription 3 (Homo sapiens) (UniProt P40763); assay: ATG_STAT3_CIS: Attagene CIS-FACTORIAL HepG2 Assay for human Signal Transducer and Activator of Transcription 3 (STAT3) (AID 2282963); conditions: HepG2, Attagene cis-factorial STAT3 reporter transcription; actives raise or lower the signal
Sequence (P40763 whole entry, looked up): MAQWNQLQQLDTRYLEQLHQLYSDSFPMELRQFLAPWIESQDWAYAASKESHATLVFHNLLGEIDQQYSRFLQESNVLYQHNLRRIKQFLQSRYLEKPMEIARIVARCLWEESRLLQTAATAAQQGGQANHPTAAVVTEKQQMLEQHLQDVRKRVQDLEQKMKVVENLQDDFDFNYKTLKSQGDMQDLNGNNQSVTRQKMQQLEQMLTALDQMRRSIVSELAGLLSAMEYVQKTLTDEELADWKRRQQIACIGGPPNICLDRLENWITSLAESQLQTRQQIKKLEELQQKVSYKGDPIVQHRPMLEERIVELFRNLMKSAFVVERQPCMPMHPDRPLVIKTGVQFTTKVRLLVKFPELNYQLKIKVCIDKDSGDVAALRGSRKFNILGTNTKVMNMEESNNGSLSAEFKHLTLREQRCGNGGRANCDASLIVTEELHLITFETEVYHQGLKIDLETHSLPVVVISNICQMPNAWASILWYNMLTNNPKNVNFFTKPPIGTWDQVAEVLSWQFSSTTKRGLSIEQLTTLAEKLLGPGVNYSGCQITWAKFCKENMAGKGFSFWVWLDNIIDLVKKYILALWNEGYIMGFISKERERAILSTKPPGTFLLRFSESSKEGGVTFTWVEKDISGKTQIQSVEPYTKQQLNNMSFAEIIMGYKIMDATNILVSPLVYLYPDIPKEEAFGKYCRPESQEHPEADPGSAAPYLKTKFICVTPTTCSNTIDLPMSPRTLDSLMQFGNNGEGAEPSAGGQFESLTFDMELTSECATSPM
Method: ATG_CIS is a cell-based, multiplexed-readout assay that uses HepG2, a human liver cell line, with measurements taken at 24 hours after chemical dosing in a 24-well plate.ATG_STAT3_CIS is one of 52 assay component(s) measured or calculated from the ATG_CIS assay. It is designed to make measurements of mRNA induction, a form of inducible reporter, as detected with fluorescence intensity signals by Reverse transcription polymerase chain reaction (RT-PCR) and Capillary electrophoresis technology.Data from the assay component ATG_STAT3_CIS was analyzed into 1 assay endpoint. This assay endpoint, ATG_STAT3_CIS, was analyzed with bidirectional fitting relative to DMSO as the negative control and baseline of activity. Using a type of inducible reporter, measures of mRNA for gain or loss-of-signal activity can be used to understand the reporter gene at the transcription factor-level as they relate to the gene STAT3. Furthermore, this assay endpoint can be referred to as a primary readout, because this assay has produced multiple assay endpoints where this one serves a reporter gene function. To generalize the intended target to other relatable targets, this assay endpoint is annotated to the dna binding intended target family, where the subfamily is stat protein.
Human liver HepG2 cells are transiently transfected with multiple reporter transcription units (MRTUs) in 6-well plates using FuGene 6 reagent (Roche; 3 ml FuGene/1 mg DNA). The MRTU constructs are regulated by a cis-regulating element (promoter). […] A major difference between the CIS and TRANS system is that in CIS activities of endogenous TFs are measured, whereas the TRANS assay evaluates changes in activities of exogenous, chimeric NR-Gal4 proteins. […] At the end of 24 hour incubation, total RNA was isolated using TriZol reagent (Invitrogen). The isolated RNA is then reverse-transcribed using oligo(dT) primer and Mo-MLV reverse transcriptase (Invitrogen) with DNAse I (Ambion) treatment for 30 min. The one-tenth of the produced cDNA was amplified by PCR using Taq DNA polymerase (Invitrogen) and two reporter sequence-specific primers. The PCR products were fluorescently labeled by primer extension with 6-arboxyfluorescein (6-FAM) 5'-labeled reporter sequence-specific primer (2 min at 95 C, 20 s at 68 C and 10 min at 72 C) and these products were digested with 5U of HpaI (New England Biolabs) for 2h at 37 C. The fragments were purified using Qiaquick PCR columns (Qiagen), analyzed on an ABI 3130xL genetic analyzer (Applied Biosystems) with peak positions identified by using a set of X-rhodamine (ROX)-labeled MapMarker1000 molecular weight standards (BioVentures). The raw capillary electrophoresis data was processed using Attagraph software (Attagene).

outcome, inactive:
CC(C)C(=O)C(C)C
CC(C)CCCCCOC(=O)CCS
CCOc1ccc(N)c([N+](=O)[O-])c1
CCOC(=O)c1ccc(N(C)C)cc1
CCc1ccc2c(c1)C(=O)c1ccccc1C2=O
CCCCCCOC(=O)C(C)CC (stereo not given)
O=C(O)CC(C(=O)O)C(CC(=O)O)C(=O)O (stereo not given)
C=C(C)[C@@H]1CCC2=CCC[C@@H](C)[C@]2(C)C1
CC(C)c1ccc(C#N)cc1
C1=CCCC1
CC(=O)[C@@]1(O)CC[C@H]2[C@@H]3C[C@H](C)C4=CC(=O)C=C[C@]4(C)[C@@]3(F)[C@@H](O)C[C@@]21C
O=C(O)Cc1c(Cl)ccc(Cl)c1Cl
CC(=O)NS(=O)(=O)c1ccc(N)cc1
CCCCCCCCCCc1ccccc1
CC(C)c1ccc(C=O)cc1
COC(=O)c1c(C)cc(O)c(C)c1O
COCCOCCOCCOCCOC
O=Cc1ccc(CO)o1
COc1ccc2nc(N)sc2c1
CCCCCc1ccc(Cl)cc1
Cc1cc(C)c(C)c(C)c1
Cc1ccc(C(C)c2ccc(C)c(C)c2)cc1C
C=CCOCC(O)CCl (stereo not given)
NNC(=O)c1cccc(C(=O)NN)c1
C=CC=CC=CCCCCC
COCc1c(C(C)C)nc(C(C)C)c(/C=C/[C@@H](O)C[C@@H](O)CC(=O)O)c1-c1ccc(F)cc1
O=C1CCC(=O)N1Cl
CCCCCCCC[N+](C)(CCCCCCCC)CCCCCCCC
NC(=O)C1CO1 (stereo not given)
CCOC(=O)N1CCC(=C2c3ccc(Cl)cc3CCc3cccnc32)CC1
CCCCCCCCCCCCCCCC[N+](C)(C)CC
CCCCCCCCCCCSCC(=O)O
CCOC(=O)[C@H](C)O
O=C(O)c1cc(Cl)cc([N+](=O)[O-])c1Cl
SCCc1cnccn1
CC(C)c1ccc2c(C(C)C)cc(C(C)C)c(S(=O)(=O)O)c2c1
N[C@H]1C(O)O[C@H](CO)[C@H](O)[C@@H]1O (stereo not given in full)
CCN(CCC#N)c1ccc(N=Nc2c(Cl)cc([N+](=O)[O-])cc2Cl)cc1
Cn1c(=O)[nH]c2ncn(C)c2c1=O
O=c1c2ccccc2oc2ccccc12
